# 12-LOX inh: inhibitors of human 12S-lipoxygenase ALOX12. P18054. purified 12hLO, xylenol orange hydroperoxide absorbance. Potency, µM (top dose mostly 108 µM), inactives show top-dose activity change, negative = inhibition, most hits filed as inhibitors. 1.1% of 580,000 active. AID 1671190; also: potency is read from the fitted curve at half-maximal effect
# Target sequence (P18054 whole entry, looked up): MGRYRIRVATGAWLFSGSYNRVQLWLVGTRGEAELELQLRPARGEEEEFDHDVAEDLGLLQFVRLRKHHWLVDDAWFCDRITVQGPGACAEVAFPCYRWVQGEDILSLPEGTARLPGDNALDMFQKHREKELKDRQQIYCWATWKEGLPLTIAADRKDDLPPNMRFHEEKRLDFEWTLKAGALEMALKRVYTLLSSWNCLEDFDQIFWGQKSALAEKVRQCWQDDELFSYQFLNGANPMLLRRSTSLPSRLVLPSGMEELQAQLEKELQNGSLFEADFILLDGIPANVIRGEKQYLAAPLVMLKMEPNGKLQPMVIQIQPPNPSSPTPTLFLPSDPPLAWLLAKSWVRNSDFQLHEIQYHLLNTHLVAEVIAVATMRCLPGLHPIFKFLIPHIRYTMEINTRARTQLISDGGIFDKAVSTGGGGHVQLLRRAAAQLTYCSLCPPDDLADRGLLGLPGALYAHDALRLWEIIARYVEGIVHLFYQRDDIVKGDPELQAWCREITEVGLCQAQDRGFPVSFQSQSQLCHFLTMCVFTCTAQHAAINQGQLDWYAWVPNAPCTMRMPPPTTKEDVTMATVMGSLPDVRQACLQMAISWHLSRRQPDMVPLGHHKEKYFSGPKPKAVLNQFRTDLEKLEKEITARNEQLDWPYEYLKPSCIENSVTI
#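 Purified human 12hLO at 150 nM in 25 mM Hepes, 0.01% Triton X-100, pH 7.0, preincubated 15 min at room temperature with compound. Reaction started with 40 uM arachidonic acid, 30 min at room temperature. Hydroperoxide measured by Fe-xylenol orange, 573/405 nm absorbance ratio.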
# HT1080 IDH1KD tx: HT-1080 IDH1 knockdown cell toxicity (counter line) | Potency, µM (doses to about 46.1 µM), without a hit: at the highest dose activity, negative = toxicity, hits mostly cytotoxic | HT-1080 IDH1 knockdown viability, ATP luminescence, 48 h | 2% of 360,000 active;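 also: potency is read from the fitted curve at half-maximal effect; 0% = DMSO wells and -100% = cell-free medium wells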
#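 After a 2 h attachment period, IDH1KD HT-1080 cells took pin-transferred compound for 48 h at 37 °C; ATP-based luminescence after 10 min room-temperature reagent incubation reported viability.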
# TDP1 cell noCPT: qHTS for Inhibitors of human tyrosyl-DNA phosphodiesterase 1 (TDP1): qHTS in cells in absence of CPT; DT40 Tdp1-/- hTDP1 cells, no CPT, ATP luminescence, 48 h; Potency, µM (series often up to 46.2 µM), inactives show at the top dose activity change, negative = growth inhibition, most hits filed as inhibitors; 15% of 420,000 active; AID 686978, 2013; also: potency is read from the fitted curve at half-maximal effect; nearly all actives have a fitted effect of over 55% in size
#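 Cells were dispensed at 400 per well, compounds added by pin tool, plates incubated ≥48 hr at 37 °C, then CellTiter-Glo added for 30 min at room temperature before luminescence reading. Line: DT40 Tdp1-/- complemented with hTDP1; camptothecin omitted.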
# DT40 TDP1 CPT: growth inhibition of DT40 Tdp1-/-;hTDP1 cells with camptothecin (screen for TDP1 inhibitors) | chicken DT40 Tdp1-/-;hTDP1 cells + 20 nM CPT, ATP luminescence, 48 h | Potency, µM (highest dose often 46.2 µM), without a hit: top-dose activity change, negative = growth inhibition, actives largely listed as inhibitors | 12% of 420,000 active | AID 686979; also: potency is read from the fitted curve at half-maximal effect; nearly all actives have a fitted effect of over 55% in size
#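 Cell growth measured by CellTiter-Glo luminescence after a minimum 48 h, 37 C compound exposure with 20 nM CPT in Tdp1-knockout DT40 cells stably expressing hTDP1, seeded 400/well; qHTS titration format.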
# HT1080-NT tox: kills 2HG-producing HT-1080-NT fibrosarcoma cells | HT-1080-NT fibrosarcoma viability, CellTiter-Glo ATP luminescence, 48 h | Potency, µM (titrated, usually from 46.1 µM), for the others: at the top dose activity, negative = less viability, most hits filed as cytotoxic | 1.6% of 360,000 active | AID 686970;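 also: NT is the 2HG producing partner of a matched IDH1 knockdown line; potency is read from the fitted curve at half-maximal effect; 0% = DMSO-treated cells and -100% = media-only wells without cells; nearly all actives have a fitted effect of over 55% in size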
#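 Fibrosarcoma NT cells, 750 per well in 5% FBS RPMI, were exposed to compound for 48 hours. Viability: CellTiter-Glo luminescence.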
# IL1B secr inh: blocks inflammasome-driven IL-1 beta release; activity change, % at 57.5 µM; THP-1 LPS/ATP IL-1B secretion, AlphaLISA, 16 h; active compounds read low; 4.7% of 360,000 active; in the data active = activity change below about -50%; inconclusive = mostly about -30% to -49%
#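 Secreted IL-1B measured by AlphaLISA bead assay after 16 h compound exposure of THP-1 cells; compounds (final up to 57.5 uM) added 1 h before LPS (250 ng/mL) and ATP (1.25 mM) stimulation; lower signal means less secretion.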
# Starred values were filed as active, the others as inactive; ? = inconclusive; · = not tested or not shown; [ ] = dose if it differs, or a comment. This is one part of a sample in which hits are shown more often than they occur. Unless noted, calls follow the shape of the dose curve; as a rule, active = well fitted curve in the direction sought with a large enough effect; inconclusive = small, poorly fitted or top-dose-only effect, or another doubt; inactive = no such curve, though single readings can be large; an effect the other way counts as inactive or inconclusive. Unless noted, % is scaled to controls: 0 for no effect and ±100 for the full control effect.
SMILES,12-LOX inh,HT1080 IDH1KD tx,TDP1 cell noCPT,DT40 TDP1 CPT,HT1080-NT tox,IL1B secr inh
Cc1ccccc1S(=O)(=O)N1CCCc2nc(-c3ccc(Br)cc3)ccc21,-1%,·,·,·,·,·
C/C(=N\NC(=S)NC(C)C)c1ccc(Cl)s1,45µM*,-18%,5.8µM*,15µM*,-1%,-9
CC(C)(C)CNC(=O)C1(C)CCN1C(=O)Cc1ccc(-c2ccccc2)cc1 (stereo unspecified),3%,?,18µM*,23µM*,-21%,3
COc1cc([C@@H]2c3cc4c(cc3[C@@H](O)[C@H]3COC(=O)[C@H]23)OCO4)cc(OC)c1O[Si](C)(C)C(C)(C)C,-3%,?,15µM*,13µM*,?,-88*
O=C(CN1C(=O)c2cccnc2Oc2ccc(Cl)cc21)NC1CCCCCC1,-1%,-13%,-1%,-14%,-3%,0
CC(=O)c1ccc(OCCCC(=O)Nc2nnc(C3CC3)s2)cc1,1%,18%,-1%,1%,1%,23
NC(=O)C1CCN(C(=O)c2ccc3ccccc3n2)CC1,28%,·,·,·,·,·
O=C(NC1CCCCCC1)c1cccc(Oc2ccccc2)c1,3%,·,·,·,·,·
CCc1cccc(NC(=O)CCc2c[nH]c3ccccc23)c1,-14%,·,·,·,·,·
Cc1cc(Nc2ccccc2)nc(N2CCOCC2)n1,2%,9%,-11%,-19%,1%,-10
CCCn1c(C)cc(C(=O)COc2ccc(S(=O)(=O)N(CC)CC)cc2[N+](=O)[O-])c1C,-4%,-15%,23µM*,21µM*,-1%,-28
CN(C)CC(O)c1ccc(C=Cc2ccc(Cl)cc2)cc1 (stereo unspecified),?,5.8µM*,7.3µM*,7.3µM*,-5%,-92*
COc1cccc(CN2C(=O)N(c3ccc(C)cc3)C(=O)C2CC(=O)Nc2cc(OC)cc(OC)c2)c1 (stereo unspecified),-22%,·,7.3µM*,13µM*,·,·
O=C(O)C1CCN(C(=O)c2ccccc2Cl)CC1,-12%,-1%,-16%,-9%,16%,25
O=C1CSC(=S)N1N=Cc1c(F)cccc1Cl,?,19%,?,-27%,1%,0
OCC1(CCc2ccccc2)CCN(Cc2cc(Cl)ccc2O)CC1,-4%,?,-24%,4%,-29%,-85*
COc1ccc(C(=O)N2CCC3(CCCN(Cc4cc(C(F)(F)F)cc(C(F)(F)F)c4)C3)CC2)cc1,?,·,?,21µM*,·,·
O=C(O)Cn1ccc2cc(OCc3cccc(-c4ccc(F)cc4F)c3)cnc21,35µM*,·,·,·,·,·
CCOC(=O)N1CCN(C(=O)C[C@@H]2C[C@@]3(C(=O)OCC)CCCC=C3N(Cc3ccc4c(c3)OCO4)C2=O)CC1,-10%,2%,?,?,5%,3
Cc1ccc(-c2cc(C(=O)NN=C3CCCC3)c3ccccc3n2)cc1,0%[57.4 µM],-10%,-29%,-24%,-18%,-3
CN(CC(=O)Nc1ccccc1Br)CC(=O)NC(c1ccccc1)c1ccccc1,-25%,-5%,?,?,-11%,-51*
COC(=O)CCNCCSc1nnc(-c2ccco2)n1Cc1ccccc1,-11%,1%,8.2µM*,12µM*,23%,0
COc1ccccc1-c1nccc2c(=O)cc(N3CCOCC3)oc12,-7%[176 µM],·,·,·,·,·
COc1cc(NC(=O)c2ccc(C(=O)Nc3cc(OC)c(Cl)cc3OC)cc2)c(OC)cc1Cl,-21%,·,1%,-3%,·,·
Cc1cc(C)cc([C@H]2C[C@]34CN(C(=O)OC(C)(C)C)S(=O)(=O)[C@H]3C[C@H]2O4)c1,6%,·,·,·,·,·

# Assay outcomes: PubChem, National Center for Advancing Translational Sciences (NCATS)
